Assay results: the supplement of paper PMC6555819

Test system: RARa:RXR (NR concentration 270 nM, RXRa partner concentration 90 nM)
Experiment: PBM binding z-score (relative to random genomic background probes); higher = stronger binding; sequences stand for … in GC…GCGATTGACAGCGTAGAATGAAGG
How it was run: (§1)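 Random background probes are the reference for binding z-scores. These scores derive from regression-normalized fluorescence on custom Agilent 4×180K protein-binding microarrays incubated 1 h with ligand-free nuclear receptor dimers. Binding was detected with antibodies against each partner (one per run).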

Sequence	PBM binding z-score
TCGACTAGGTTACGGGGGCATTCAGGGATGAAGA	3.47
CTATGTAGGTTAAGGGGGACATTCAGTTTGAAAG	1.65
CCGAGTAGGTTAGGAGGGGGCATTCAGTGCGAAT	2.88
CTGTGTAGGTTAAGGGGGTCATTCAGTTTGAAAG	5.48
CTATGTAGGTTAAGGGGGTCACTCAGTTTGAAAG	5.73
TCGAGTAGGTTAAGGGGGCATTCAGGGATGAAGA	2.87
TCGAGTTGGTTACGGGGGCATTCAGGGATGAAGA	2.3
TCGAGTAGTTTACGGGGGCATTCAGGGATGAAGA	2.36
TCGAGTAGGTTACGGGGGCATGCAGGGATGAAGA	2.91
CCGAGTAGGGTACGAGGGGGCATTCAGTGCGAAT	1.71
CCGAGTAGGTTACGAGGGGGAATTCAGTGCGAAT	1.23
CCGAGTAGGTTACAAGGGGGCATTCAGTGCGAAT	3
CTATGTAGGTTAAGGGGATCATTCAGTTTGAAAG	0.816
TCGAGTAGGTTACGGGCGCATTCAGGGATGAAGA	0.353
TCGAGTAGGTTACGGGGGCATTTAGGGATGAAGA	3.29
CTATGTAGGTTTAGGGGGTCATTCAGTTTGAAAG	5.1
TCGAGTAGGTTACGGGGGCATTCCGGGATGAAGA	3.14
TCGAGTAGGTTACCGGGGCATTCAGGGATGAAGA	0.534
TCGAGTAGGTGACGGGGGCATTCAGGGATGAAGA	2.63
CCGAGTAGGTTACGAGGTGGCATTCAGTGCGAAT	0.472

Sequence	PBM binding z-score
CTATGTAGGGTAAGGGGGTCATTCAGTTTGAAAG	5.58
CTATGTAGGTTCAGGGGGTCATTCAGTTTGAAAG	6.89
CCGAGTAGTTTACGAGGGGGCATTCAGTGCGAAT	2.06
CCGAGTAGGTTACGAGGGTGCATTCAGTGCGAAT	0.897
TCGAGTAGGTTACGGGGGCATTCAAGGATGAAGA	3.21
CTATGTACGTTAAGGGGGTCATTCAGTTTGAAAG	5.5
TCGAGTAGGTTACGGGGGCTTTCAGGGATGAAGA	1.99
CCGAGTAGGTTACGAGGGGGCATTCTGTGCGAAT	3.12
TCGCGTAGGTTACGGGGGCATTCAGGGATGAAGA	3.42
TCGAGTAGGTTACGGGGGCATTCATGGATGAAGA	2.88
CTATGTAGGTTAAGGGGGTCATTCACTTTGAAAG	5.77
CCGAGTATGTTACGAGGGGGCATTCAGTGCGAAT	2.27
CTATGTAGGTTAAGGGCGTCATTCAGTTTGAAAG	0.584
CCGAGTAGGTTACGAGGGGGCAGTCAGTGCGAAT	2.38
CTATGTCGGTTAAGGGGGTCATTCAGTTTGAAAG	5.76
TCGAGTAGGTTAGGGGGGCATTCAGGGATGAAGA	3.47
CTTTGTAGGTTAAGGGGGTCATTCAGTTTGAAAG	5.32
TCGAGTAGGTTACGAGGGCATTCAGGGATGAAGA	1.69
TCGAGTAGGTTACGGAGGCATTCAGGGATGAAGA	0.547

Test system: RARa homodimer (NR concentration 270 nM)
Experiment: as above
How it was run: as §1

Sequence	PBM binding z-score
TCGACTAGGTTACGGGGGCATTCAGGGATGAAGA	0.467
CTATGTAGGTTAAGGGGGACATTCAGTTTGAAAG	1.11
CCGAGTAGGTTAGGAGGGGGCATTCAGTGCGAAT	0.952
CTGTGTAGGTTAAGGGGGTCATTCAGTTTGAAAG	2.01
CTATGTAGGTTAAGGGGGTCACTCAGTTTGAAAG	3.18
TCGAGTAGGTTAAGGGGGCATTCAGGGATGAAGA	1.41
TCGAGTTGGTTACGGGGGCATTCAGGGATGAAGA	0.444
TCGAGTAGTTTACGGGGGCATTCAGGGATGAAGA	-0.25
TCGAGTAGGTTACGGGGGCATGCAGGGATGAAGA	0.522
CCGAGTAGGGTACGAGGGGGCATTCAGTGCGAAT	-0.0964
CCGAGTAGGTTACGAGGGGGAATTCAGTGCGAAT	0.123
CCGAGTAGGTTACAAGGGGGCATTCAGTGCGAAT	0.759
CTATGTAGGTTAAGGGGATCATTCAGTTTGAAAG	0.323
TCGAGTAGGTTACGGGCGCATTCAGGGATGAAGA	-0.39
TCGAGTAGGTTACGGGGGCATTTAGGGATGAAGA	0.213
CTATGTAGGTTTAGGGGGTCATTCAGTTTGAAAG	1.56
TCGAGTAGGTTACGGGGGCATTCCGGGATGAAGA	0.0892
TCGAGTAGGTTACCGGGGCATTCAGGGATGAAGA	-0.856
TCGAGTAGGTGACGGGGGCATTCAGGGATGAAGA	0.214
CCGAGTAGGTTACGAGGTGGCATTCAGTGCGAAT	-0.0316

Sequence	PBM binding z-score
CTATGTAGGGTAAGGGGGTCATTCAGTTTGAAAG	1.26
CTATGTAGGTTCAGGGGGTCATTCAGTTTGAAAG	2.03
CCGAGTAGTTTACGAGGGGGCATTCAGTGCGAAT	0.00505
CCGAGTAGGTTACGAGGGTGCATTCAGTGCGAAT	-0.753
TCGAGTAGGTTACGGGGGCATTCAAGGATGAAGA	0.0228
CTATGTACGTTAAGGGGGTCATTCAGTTTGAAAG	1.37
TCGAGTAGGTTACGGGGGCTTTCAGGGATGAAGA	-0.0109
CCGAGTAGGTTACGAGGGGGCATTCTGTGCGAAT	0.262
TCGCGTAGGTTACGGGGGCATTCAGGGATGAAGA	0.315
TCGAGTAGGTTACGGGGGCATTCATGGATGAAGA	0.144
CTATGTAGGTTAAGGGGGTCATTCACTTTGAAAG	1.84
CCGAGTATGTTACGAGGGGGCATTCAGTGCGAAT	0.735
CTATGTAGGTTAAGGGCGTCATTCAGTTTGAAAG	-0.284
CCGAGTAGGTTACGAGGGGGCAGTCAGTGCGAAT	0.525
CTATGTCGGTTAAGGGGGTCATTCAGTTTGAAAG	4.21
TCGAGTAGGTTAGGGGGGCATTCAGGGATGAAGA	2.35
CTTTGTAGGTTAAGGGGGTCATTCAGTTTGAAAG	2.04
TCGAGTAGGTTACGAGGGCATTCAGGGATGAAGA	-0.742
TCGAGTAGGTTACGGAGGCATTCAGGGATGAAGA	-0.666
